Here are results for 62 compounds from PubChem BioAssay AID2685 (National Center for Advancing Translational Sciences (NCATS), 2010).

About 2,100 (0.66%) of roughly 320,000 compounds were called active. About 53% were inconclusive and are not listed. The sample holds actives, similar compounds and a random draw of the others, so the mix is not that of the screen. Calls follow the shape of the dose curve; as a rule, active = well fitted inhibition curve with a large enough effect in the signal ratio, with a control signal flat (not every such curve was filed as active); inconclusive = small, poorly fitted or top-dose-only effect, or effect the other way, or a change in a side signal; inactive = flat fitted curve, though single readings scatter; the % refers to the signal ratio.
Potency is read from the fitted curve at half-maximal effect.

This test can be described thus: qHTS Assay for Lipid Storage Modulators in Drosophila S3 Cells.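 As to cell number change: cells counted by Cell Tracker Red CMTPX staining in the red channel.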 To be noted: BODIPY lipid droplet fluorescence, 18-24 h, cells fed with added oleic acid; cell number change: measured here: cell count max response; series mostly up to 46.1 µM. An outline of the steps: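 Drosophila S3 cells loaded with oleic acid (400 uM, as added) and compounds at several concentrations; lipid droplets imaged by 488-nm laser-scanning cytometry, 500–530 nm intensity and object ratio to cell channel. Percent activity normalized to 20 uM Triacsin C.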
Background: In qHTS, concentration-response curves come from the screen itself.
Consider `CCCCOc1cccc(C(=O)O)c1`, for which the Potency entry was “inactive” and the cell number change is -9.86%.

With `CC(=O)N1c2ccc(S(=O)(=O)N(C)CC(=O)NC3CCCCC3C)cc2CC1C` (stereo not drawn), the Potency result was “inactive”.

For the compound `CCCN1CCN(C(=O)C2CCN(c3ncnc4c3nc3n4CCCCC3)CC2)CC1`, the Potency result was “inactive” and the cell number change amounted to -18.8%.

Turning to `COc1ccc(S(=O)(=O)N2CCN(C(=O)C3CC3)CC2)cc1`, the Potency result is “inactive” and the cell number change came to 0.403%.

Consider `Cc1cc(=O)n2nc(N3CCCC(C(=O)NCc4ccccc4Br)C3)sc2n1` (stereo not drawn), for which the Potency is 1.46 µM (active) and the cell number change came to -27.4%.

For the compound `CC1CCC(N2CCN(c3ccc([N+](=O)[O-])cc3)CC2)CC1` (stereo not drawn), the Potency entry was “inactive” and the cell number change is -15.6%.

For `Cc1csc(N(C(=O)Cc2ccccc2F)c2ccccc2)n1`, the Potency entry is “inactive” and the cell number change was 3.81%.

Turning to `CCOc1ccc(-c2ccc(/C=C3/C(=N)N4C=CSC4=NC3=O)o2)c([N+](=O)[O-])c1`, the Potency entry was “inactive” and the cell number change is 4.83%.

As for `Cn1c(=O)c(C(=O)NCc2ccccc2)c(O)c2ccccc21`, the Potency result was “inactive”.

For `COCCNC(=O)Cn1nc(C(F)(F)F)c(Cl)c1C`, the Potency entry is “inactive” and the cell number change was -6.82%.

With `Nc1nc(/C=C/c2cccnc2)nc(-c2ccccc2O)n1`, the Potency result is “inactive” and the cell number change was -9.25%.

`O=C(NCc1cccnc1)Nc1cccc([N+](=O)[O-])c1`: the Potency entry was “inactive” and the cell number change was 6.23%.

For the compound `CC(Oc1cc2oc(=O)c3c(c2cc1Cl)CCC3)C(=O)NCCCN1CCOCC1` (stereo not drawn), the Potency entry was “inactive” and the cell number change was 14.5%.

As to `Cc1ccc[n+](/C(=C\C(=C=[N-])C#N)C(=O)c2ccc(Cl)cc2)c1`, the Potency entry is “inactive” and the cell number change was found to be 18.6%.

Regarding `O=C(c1sc(N2CCOCC2)nc1-c1ccccc1)N1CCCCC1`, the Potency entry was “inactive” and the cell number change is 3.25%.

For the compound `COCC(=O)NCCSc1c(C)[nH]c2ccccc12`, the Potency result is “inactive”.

With `Cc1cccc(C2c3[nH]c4ccccc4c3CCN2Cc2cccn2-c2ncccn2)c1` (stereo not drawn), the Potency entry was “inactive” and the cell number change is -27.2%.

As for `CCc1ccc(OCCCCCn2ccnc2)cc1`, the Potency is 4.61 µM (active) and the cell number change was -11.6%.

`CCCCN(C(=O)c1ccccc1F)c1c(N)n(CCC)c(=O)[nH]c1=O`: the Potency result was “inactive” and the cell number change was determined as 28.6%.

On to `CCOC(=O)C1=C(CN2CCSCC2)NC(=O)NC1c1cccc([N+](=O)[O-])c1` (stereo not drawn), for which the Potency entry was “inactive” and the cell number change was -8.36%.

Turning to `COc1cc(-n2nc(C)c3c2OC(N)=C(C#N)C3c2ccccc2)c(Cl)c(Br)c1O` (stereo not drawn), the Potency entry was “inactive” and the cell number change was -5.47%.

Consider `O=C1/C(=C/c2ccc(Cl)cc2)SC(=S)N1CCC(=O)N1CCCCC1CCO` (stereo not drawn), for which the Potency entry was “inactive” and the cell number change came to -22.1%.

For the compound `O=C(CN1CCN(S(=O)(=O)c2ccccc2)CC1)Nc1ccc(Cl)c(Cl)c1`, the Potency entry was “inactive” and the cell number change came to 16.9%.

For `COc1ccc(CC2S/C(=N/N=C/c3ccc(O)cc3)NC2=O)cc1` (stereo not drawn), the Potency entry was “inactive” and the cell number change is 8.53%.

Take `Nc1nonc1-n1nnc(C(=O)N/N=C/c2ccccc2Br)c1CN1CCCC1`: the Potency entry is “inactive” and the cell number change turned out to be -1.9%.

Take `COc1ccc(CN2C(=O)c3cccnc3C2=O)cc1S(=O)(=O)N(C)c1ccc(C)cc1`: the Potency entry was “inactive” and the cell number change was 8.02%.

In the case of `Cc1nc(C)c(C(=O)OCC(=O)NCCc2ccc(S(N)(=O)=O)cc2)s1`, the Potency entry was “inactive” and the cell number change was 5.35%.

With `COCCNC(=O)CN(C(=O)Cn1nnc2ccccc21)c1ccc(C)c(F)c1`, the Potency result is “inactive” and the cell number change was -2.04%.

`COc1ccc(NC(=O)c2cccc([N+](=O)[O-])c2)cc1`: the Potency result is “inactive” and the cell number change was 0.213%.

Consider `CCC(CC)C(=O)N(c1ccc(F)cc1)C1C=CS(=O)(=O)C1` (stereo not drawn), for which the Potency result was “inactive” and the cell number change came to -1.72%.

On to `CC(C)C(=O)Nc1ccc(-c2nc3ncccc3o2)cc1`, for which the Potency result was “inactive” and the cell number change was 0.493%.

In the case of `COc1cc2c(cc1OC)C(C(=O)NCc1cccnc1)C(c1cccnc1)N(C)C2=O` (stereo not drawn), the Potency entry is “inactive” and the cell number change was determined as -0.81%.

For the compound `COc1cc2ccccc2cc1C(=O)NC(=S)Nc1ccc(C(=O)O)cc1`, the Potency is 18.4 µM (active) and the cell number change stood at -28.9%.

On to `COc1ccccc1NC(=O)c1nc(S(=O)(=O)Cc2ccccc2)ncc1Cl`, for which the Potency entry was “inactive” and the cell number change was determined as -4.72%.

In the case of `O=C(CCn1nnc2ccccc21)OCC(=O)c1ccc([N+](=O)[O-])cc1`, the Potency is 0.731 µM (active) and the cell number change is 5.65%.

In the case of `CCN(Cc1ccccc1)Cc1cccc([N+](=O)[O-])c1`, the Potency entry was “inactive”.

`COc1ccc(C(C)=O)cc1COC(=O)c1cc(=O)c2ccccc2o1`: the Potency is 18.4 µM (active) and the cell number change was 5.13%.

As to `O=C(Nc1ccon1)c1cc2ccccc2oc1=O`, the Potency entry is “inactive” and the cell number change was 11.7%.

In the case of `CCOc1ccc(NC(=S)N2CCC(c3nc4ccccc4[nH]3)CC2)cc1`, the Potency result is “inactive” and the cell number change was 0.472%.

Consider `Cn1c(N2CCN(C(=O)Nc3ccc(F)cc3)CC2)nc2ccccc21`, for which the Potency entry was “inactive” and the cell number change is 17.1%.

Consider `COc1cc(OC)c(C(=O)Nc2ccc(S(=O)(=O)N3CCCCC3)cc2)cc1OC`, for which the Potency was 6.51 µM (active) and the cell number change turned out to be 2.89%.

On to `O=C(Oc1ccccc1)c1c(Cl)cccc1P(=O)(O)O`, for which the Potency is 3.66 µM (active) and the cell number change was 3.12%.

In the case of `O=C(N/N=C/c1ccc(-c2cccc(C(F)(F)F)c2)o1)c1cccc(F)c1`, the Potency entry was “inactive”.

Take `COc1ccc(Br)cc1CN1CCCCCCC1`: the Potency result was “inactive” and the cell number change turned out to be 9.97%.

As for `CC1=C(C(=O)OCC2CCCO2)C(c2cccc(O)c2)NC(=O)N1` (stereo not drawn), the Potency result was “inactive” and the cell number change is -24.8%.

Regarding `COc1ccc(NC(=O)c2ccccc2N2C(=O)C3C4C=CC(C5CC45)C3C2=O)c(OC)c1` (stereo not drawn), the Potency result is “inactive” and the cell number change is -15.3%.

Take `O=C(CN(C(=O)c1csnn1)c1ccc(Cl)cc1)NCc1ccc2c(c1)OCO2`: the Potency entry was “inactive” and the cell number change is 3.81%.

As to `COCCNC(=O)CN1CCC(NC(=O)c2ccco2)CC1`, the Potency entry was “inactive” and the cell number change was determined as -1.29%.

In the case of `COc1cccc(/C=C2/C(=O)NN(c3ccc(F)cc3)C2=O)c1`, the Potency entry is “inactive” and the cell number change was 8.15%.

Turning to `NC(=O)Cn1nc([N+](=O)[O-])nc1Oc1ccccc1C(=O)N1CCOCC1`, the Potency was 14.6 µM (active) and the cell number change was -24.1%.

Turning to `O=C(c1cc(COc2ccc(F)cc2Cl)on1)N1CCCC(OCc2cccnc2)C1` (stereo not drawn), the Potency result is “inactive” and the cell number change stood at -4.29%.

For `COc1ccc(-c2nc(SCC(=O)NC3CCCCC3)n[nH]2)cc1`, the Potency result was “inactive” and the cell number change was -21.7%.

On to `Cc1ccc(NC(=O)CN(C)S(=O)(=O)c2ccc3c(c2)n(C)c(=O)c(=O)n3C)c(C)c1`, for which the Potency entry was “inactive” and the cell number change is 25.1%.

For the compound `Cc1nc2n(n1)C(c1ccccc1)C1=C(CC(c3ccco3)CC1=O)N2` (stereo not drawn), the Potency result was “inactive”.

For `CCC1=NN2C(=N)/C(=C/c3ccc(OS(=O)(=O)c4ccccc4)c(OC)c3)C(=O)N=C2S1`, the Potency is 1.84 µM (active) and the cell number change is 4.58%.

Regarding `COC(=O)[C@H](CC(C)C)NC(=O)N1CCCCC1C` (stereo partly drawn), the Potency entry was “inactive” and the cell number change stood at -11.4%.

`CC1(c2ccccc2)CC(c2ccccc2)=Nc2ccccc2N1` (stereo not drawn): the Potency entry was “inactive” and the cell number change was 1.92%.

`Cc1cc(NC(=O)C(C)SCC(=O)Nc2nc3c(F)cc(F)cc3s2)no1` (stereo not drawn): the Potency entry is “inactive” and the cell number change is -16.6%.

Consider `O=S(=O)(c1ccc2ccccc2c1)N1CCN(C2CCN(Cc3ccccc3)CC2)CC1`, for which the Potency is 5.8 µM (active) and the cell number change was 21%.

Take `COc1ccccc1N1CCN(C(c2cccs2)c2nnnn2C2CCCC2)CC1` (stereo not drawn): the Potency result is “inactive” and the cell number change was -7.64%.

With `Cc1cc(NC(=O)CCN2C(=O)/C(=C\c3ccccc3)SC2=S)no1`, the Potency result is “inactive” and the cell number change came out at -8.06%.

Regarding `O=C(O)c1cccnc1NC1CCCC1`, the Potency was 20.6 µM (active) and the cell number change is -16%.
